Rows were chosen to be rich in hits. Some 19% of all compounds tested hit in one or more screens of this group.
DT40 TDP1 no CPT: qHTS for Inhibitors of human tyrosyl-DNA phosphodiesterase 1 (TDP1): qHTS in cells in absence of CPT; Potency, µM (titrated, usually from 46.2 µM), inactives show at the highest dose activity change, negative = growth inhibition, usual class: inhibitors; 420,000 compounds, 15% hits; DT40 Tdp1-/- hTDP1 cells, no CPT, ATP luminescence, 48 h; also: nearly all actives have a fitted effect of over 55% in size
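Readout: luminescence from CellTiter-Glo after 30 min in the dark at RT. Cells: DT40 Tdp1-/- with stable hTDP1, 400/well. Exposure: compounds alone, ≥48 hr, 37 °C.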
VP16 counter: inhibits Gal4-VP16 luciferase reporter, ROR gamma counter-screen. Potency, µM (highest dose often 53.6 µM), inactives show at the highest dose activity, negative = inhibition, hits mostly inhibitors. Drosophila S2 Gal4-VP16 UAS-luciferase, luminescence, 20 h. AID 2546. 310,000 compounds, 3.5% hits;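 also: Gal4-VP16 expression switched on by copper sulfate through the metallothionein promoter; nearly all actives have a fitted effect of over 50% in size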
TDP1 block: inhibitors of human tyrosyl-DNA phosphodiesterase TDP1; Potency, µM (doses to about 130 µM), for the others: top-dose activity change, negative = inhibition, hits mostly inhibitors; recombinant TDP1, AlphaScreen DNA substrate cleavage; 350,000 compounds, 0.28% hits; AID 485290; Q9NUW8; also: nearly all actives have a fitted effect of over 40% in size
Target sequence (Q9NUW8 whole entry, looked up): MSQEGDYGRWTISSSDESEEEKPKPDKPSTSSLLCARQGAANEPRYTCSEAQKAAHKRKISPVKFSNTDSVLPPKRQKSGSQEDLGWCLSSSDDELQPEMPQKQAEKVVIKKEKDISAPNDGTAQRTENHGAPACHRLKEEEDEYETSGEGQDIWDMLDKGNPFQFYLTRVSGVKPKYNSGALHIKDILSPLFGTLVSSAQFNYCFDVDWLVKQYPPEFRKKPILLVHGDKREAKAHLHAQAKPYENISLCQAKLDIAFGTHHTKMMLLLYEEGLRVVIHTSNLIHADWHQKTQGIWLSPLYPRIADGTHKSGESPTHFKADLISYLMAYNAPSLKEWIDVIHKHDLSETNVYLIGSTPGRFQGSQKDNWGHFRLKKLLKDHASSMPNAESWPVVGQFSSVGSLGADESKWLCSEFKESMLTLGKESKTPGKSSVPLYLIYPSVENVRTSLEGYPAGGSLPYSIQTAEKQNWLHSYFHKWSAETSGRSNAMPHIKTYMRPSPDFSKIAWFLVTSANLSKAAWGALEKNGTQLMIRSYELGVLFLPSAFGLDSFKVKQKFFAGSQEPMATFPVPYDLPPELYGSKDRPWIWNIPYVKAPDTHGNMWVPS
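Steps: enzyme plus compound, 15 min RT; add biotin/phosphotyrosine-FITC oligonucleotide (15 nM final), react 5 min; add donor/acceptor beads (10 ug/ml final), 10 min; read AlphaScreen. Tdp1 at 1 nM final.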
RORgamma inh: ROR gamma (mouse) transcription inhibition | AID 2551 | Drosophila S2 Gal4-RORgamma UAS-luciferase reporter, 20 h | 310,000 compounds, 5.4% hits | P51450 | Potency, µM (top dose mostly 53.6 µM), for inactives: at the top dose activity change, negative = inhibition, usual class: inhibitors; also: nearly all actives have a fitted effect of over 60% in size
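Luciferase reporter read in Schneider cells carrying Gal4-RORγ (mouse) and UAS-Photinus luciferase; cells given compound 1 h before 700 uM copper sulfate induction, then incubated 20 h at ambient temperature.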
DT40 TDP1 CPT: growth inhibition of DT40 Tdp1-/-;hTDP1 cells with camptothecin (screen for TDP1 inhibitors); chicken DT40 Tdp1-/-;hTDP1 cells + 20 nM CPT, ATP luminescence, 48 h; 420,000 compounds, 12% hits; Potency, µM (top dose mostly 46.2 µM), without a hit: at the highest dose activity change, negative = growth inhibition, hits mostly inhibitors; also: nearly all actives have a fitted effect of over 55% in size
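Chicken DT40 Tdp1-/- cells stably complemented with human TDP1 were seeded at 400 cells/well in medium containing 20 nM camptothecin, exposed to pin-transferred compounds, and grown at 37 °C for at least 48 hr. Viability was read as ATP luminescence.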
The depositor's hits bear a star; ? = inconclusive; nt = no result shown; ! = not active in a repeat; [ ] = another dose, or the depositor's remark. Calls follow the shape of the dose curve; as a rule, active = well fitted curve in the direction sought with a large enough effect; inconclusive = small, poorly fitted or top-dose-only effect, or another doubt; inactive = no such curve, though single readings can be large; an effect the other way counts as inactive or inconclusive. % is scaled to controls: 0 for no effect and ±100 for the full control effect; potency is read from the fitted curve at half-maximal effect.

SMILES	DT40 TDP1 no CPT	VP16 counter	TDP1 block	RORgamma inh	DT40 TDP1 CPT
COC(=O)c1ccc(C#CC(NP(=O)(c2ccccc2)c2ccccc2)c2ccccc2)cc1 (stereo not given)	nt	-11.3%	?	?	nt
COc1cc(-c2cc(C(=O)Nc3ccccc3N3CCOCC3)c3ccccc3n2)cc(OC)c1OC	20.6µM*	4.4%	2.6%	34.4%	18.4µM*
CCC(=O)Nc1ccc(-c2nnc3c4ccccc4c(C)nn23)cc1	?	nt	-1.1%	nt	?
CC1(C)CNC(=O)CC(C)(C)N1	23.4%	3.4%	2.5%	-7.6%	-10.4%
O=C(NCc1ccccc1)c1cccc(COc2cccc(Cl)c2)c1	-28.4%	3.4%	6.4%	43.0%	?
C/C(=N\N=C(N)N)c1ccc(C)c(C)c1	?	-8.5%	5.7%	-6.5%	18.4µM*
Cn1cc(/C=C2\SC(=O)NC2=S)c2ccccc21	-8.3%	6.31µM*	3.6%	2.51µM*	-22.2%
C/C(C/C(C)=C1/SC(=S)NC1=O)=C1\SC(=S)NC1=O	-0.9%	6.3%	nt	-13.7%	3.9%
CCCNCC(=O)Nc1cccc(S(=O)(=O)NC2=NCCCCC2)c1	-19.8%	nt	1.7%	nt	-2.2%
Nc1ccc(N2N=C(N3CCCC3)CC2=O)cc1	?	nt	nt	nt	-7.3%
COc1cc(OC)c2cc(C(=O)N/N=C/c3cccc(OC)c3O)[nH]c2c1	6.51µM*	4.47µM*	7.0%	2.24µM*	14.6µM*
O=S(=O)(c1ccccc1C(F)(F)F)N1CCN(c2nc(-c3ccccc3)nc3ccccc23)CC1	12.6µM*	nt	0.1%	nt	?
CN(CCc1ccccn1)C(=O)CCC1CCCN(C(=O)c2cccc(N(C)C)c2)C1 (stereo not given)	-2.8%	19.1%	0.7%	0.2%	-16.4%
Cc1ccc(C2NC(c3ccc4c(c3)OCO4)=CC(c3cc(Br)ccc3O)N2)cc1 (stereo not given)	4.47µM*	nt	3.5%	nt	7.94µM*
COc1ccc(-n2nc([N+](=O)[O-])c(=NC3CCN(Cc4ccccc4)CC3)n2O)cc1	14.6µM*	-19.8%	5.4%	-0.6%	16.4µM*
O=C(c1ccc(F)cc1)C1CCN(CCn2c(=S)[nH]c3ccccc3c2=O)CC1	15µM*	14.1µM*!	11.6%	7.94µM*!	?
COc1ccc(Cn2cc(C(=O)c3ccc(F)cc3)c(=O)c3cc4c(cc32)OCCO4)cc1	?	nt	2.3%	nt	?
CN1CCN(S(=O)(=O)c2ccc(SCCOc3ccc(Cl)cc3)nc2)CC1	16.4µM*	nt	6.2%	nt	-89.1%
COC(=O)c1cc(Br)c(=O)n(Cc2cccnc2)c1	-5.1%	-3.4%	3.5%	-39.6%	-1.9%
O=C(Nc1cccc(F)c1)N1CCN(C/C=C/c2ccccc2)CC1	-13.5%	18.7%	0.5%	6.8%	-7.1%
O=S(=O)(c1ccc(OCc2nc3ccccc3s2)c(Cl)c1)N1CCOCC1	?	1.9%	7.2%	44.8%	-13.4%
Cc1ccc(C)c(S(=O)(=O)c2cn(Cc3ccccc3)c3cc(F)c(F)cc3c2=O)c1	?	nt	6.4%	nt	?
Cc1cc(OCC(=O)Nc2cccc(S(=O)(=O)NC3=NCCCCC3)c2)ccc1Cl	2.59µM*	19.1%	5.3%	?	?
CCCCCCCCCC(=O)NNC(=O)c1c(O)c2ccccc2n(CC)c1=O	8.2µM*	0.1%	6.0%	-11.0%	?
CN1C[C@@H]2C[C@H]1CN2c1cc2c(cc1F)c(=O)c(C(=O)O)cn2C1CC1	6.68µM*	-4.2%	-4.3%	-23.3%[10 µM]	6.68µM*
SMILES	DT40 TDP1 no CPT	VP16 counter	TDP1 block	RORgamma inh	DT40 TDP1 CPT
Cc1ccccc1-n1nc2c(c1NC(=O)c1cc3ccccc3o1)CS(=O)(=O)C2	4.5%	nt	-5.7%	nt	-20.4%
COc1ccc(/C=C2\SC(=O)N(CCC(=O)N3CCN(C)CC3)C2=O)cc1	?	16.6%	nt	-1.9%[1.91 µM]	-25.8%
Cc1cc(NS(=O)(=O)c2ccc(NS(=O)(=O)c3cc(C)c(Cl)cc3Cl)cc2)no1	3.9%	-11.9%	3.0%	0.8%	8.5%
CCCCN(CCCC)c1nc(-c2ccncc2)nc2ccccc12	23.1µM*	0.1%	0.0%	-18.5%	?
C/C(CC1CC2=C(CC1(C)C)C(C)(C)CCC2)=N\NC(N)=S (stereo not given)	5.8µM*	3.16µM*	6.6%	2µM*	6.51µM*
COc1cc2oc(=O)cc(CN3CCN(c4ccccc4OC)CC3)c2cc1Cl	?	nt	nt	nt	-25.8%
COc1ccccc1-c1nn2c(-c3cc(-c4ccccc4)n[nH]3)nnc2s1	4.47µM*	nt	1.3%	nt	6.31µM*
O=[N+]([O-])c1ccc(N2CCCCC2)c(Cl)c1N1CCCCC1	-12.0%	-5.0%	5.9%	18.4%	-6.1%
Cc1cc(NC(=O)Nc2cccc(Cl)c2)n(C(C)(C)C)n1	?	4.1%	1.4%	-11.1%	?
Cc1nc(NC(=O)/C=C/c2ccccc2)sc1C(=O)Nc1ccccc1Cl	-17.9%	?	-4.1%	15.8µM*	-2.9%
COc1ccc2nc3oc(C(=O)N4CCN(c5cccc(Cl)c5)CC4)cc3cc2c1	?	-6.4%	-5.2%	?	?
Clc1ccc(Cn2ccc(C3CC3)n2)cc1	13.3%	-19.4%	-4.6%	-2.8%	1.6%
CC(C)C(=O)Nc1ccc(N2CCN(C(=O)c3cccs3)CC2)cc1	?	-1.9%	9.3%	6.6%	-13.9%
CN(C)c1cc(N/N=C/c2ccc(Cl)cc2)nc(N(C)C)n1	18.4µM*	-10.3%	7.4%	-17.2%	?
CC(C)(C)C1CCc2c(sc(N)c2C(N)=O)C1 (stereo not given)	18.4µM*	15.8µM*	4.2%	0.0%	23.1µM*
COc1ccccc1Oc1c(NS(=O)(=O)c2ccc(C(C)(C)C)cc2)nc(-c2ncccn2)nc1OCCO	-22.9%	10.6%	nt	?	?
CC(NC(=O)CCC(=O)N1CCCCCC1)c1ccccc1 (stereo not given)	-8.0%	nt	3.5%	nt	-4.0%
CCOc1ccc(-n2cc(-c3ccccc3)c3c(=O)[nH]cnc32)cc1	?	-6.0%	5.7%	-15.6%	-5.6%
COc1cccc(OCCNC(=O)c2ccccc2Sc2ccccc2C#N)c1	16.4µM*	-1.7%	0.0%	19.9%	?
COc1ccc(C2/C=C\CN(C(=O)Nc3ccc(C(F)(F)F)cc3)CC(=O)N2Cc2ccc(F)cc2)cc1 (stereo not given)	13µM*	-0.2%	9.1%	?	14.6µM*
COc1ccc(-c2noc(CCC(=O)NCCCN3CCN(c4ccccc4F)CC3)n2)cc1	16.4µM*	3.1%[10 µM]	2.6%	?	23.1µM*
Cc1ccc(C)c(N2CCN(CCCNC(=O)Cn3cccc3C(=O)c3ccccc3C)CC2)c1	2.59µM*	?	2.6%	?	2.59µM*
